# Mtb FBA inh: Mtb fructose-bisphosphate aldolase inhibition | P9WQA3 | purified M. tuberculosis FBA, fluorescence read-out | inhibition, % at 1 µM | AID 588726 | hit rate 2.3% among 360,000; in the data active = inhibition above about 27%
# Target sequence (P9WQA3 whole entry, looked up): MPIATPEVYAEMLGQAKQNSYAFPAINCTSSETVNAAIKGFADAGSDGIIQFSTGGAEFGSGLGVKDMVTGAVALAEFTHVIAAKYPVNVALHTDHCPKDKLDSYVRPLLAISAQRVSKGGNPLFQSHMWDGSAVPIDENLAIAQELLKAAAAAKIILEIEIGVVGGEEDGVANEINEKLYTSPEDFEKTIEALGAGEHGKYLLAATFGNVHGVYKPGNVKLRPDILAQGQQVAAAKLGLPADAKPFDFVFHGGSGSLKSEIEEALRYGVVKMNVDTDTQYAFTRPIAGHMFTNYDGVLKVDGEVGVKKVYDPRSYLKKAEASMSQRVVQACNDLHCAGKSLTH
# Mtb hypoxia rep: reduces hypoxia-regulated biosensor signal in M. tuberculosis. fluorescence inhibition, % (no concentration beside the values). AID 1159583. M. tuberculosis hypoxia-regulated fluorescent reporter, fluorescence. hit rate 0.1% among 300,000; in the data active = fluorescence inhibition mostly above about 23%, no sharp cut-off; inactive = mostly below about 17%
# GDH-TPI inh: counter-screen for M. tuberculosis FBA inhibitors: GDH-TPI coupled enzymes | GDH-TPI coupled enzyme counterscreen, NADH absorbance | inhibition, % at 4.8 µM | hit rate 1.2% among 360,000; in the data active = inhibition above about 30%
# PrPC surface inh: cell surface PrPC inhibition, primary TR-FRET screen; hit rate 0.43% among 370,000; TR-FRET read-out; P04156; AID 720596; inhibition, % at 13.8 µM; in the data active = inhibition above about 24%
# PrP UTR inh: suppresses PrP 5' UTR mRNA reporter expression; cell-based PrP 5' UTR mRNA reporter, plate reader; inhibition, % (no concentration beside the values); hit rate 0.35% among 340,000; AID 488862; in the data active = inhibition above about 52%
# Yp Topo-I inh: inhibitors of Yersinia pestis topoisomerase I. Y. pestis Topo-I cleavage product accumulation, plate reader. hit rate 0.064% among 360,000. AID 504884. activity, % at 10 µM; in the data active = activity above about 50%, passing the limit was not always enough
# PrPC TRFRET cf: cell surface PrPC inhibition, TR-FRET confirmation | shares compounds with PrPC surface inh | cell surface PrPC level | inhibition, % at 13.8 µM | hit rate 65% among 1,500; in the data active = inhibition above about 25%
# LD9 cytotox: kills or reduces viability of LD9 cells in PrPc counter-screen; shares compounds with PrPC surface inh; LD9 cells cytotoxicity, luminescence viability; inhibition, % at 13.8 µM; hit rate 29% among 1,500; in the data active = inhibition above about 9.5%
# A number is an active result; 0 = inactive; - = no result shown. Most compounds without a hit are left out; they make up all but 3.8% or so of the library.
SMILES,Mtb FBA inh,Mtb hypoxia rep,GDH-TPI inh,PrPC surface inh,PrP UTR inh,Yp Topo-I inh,PrPC TRFRET cf,LD9 cytotox
Cc1nn(-c2ccccc2)c(Cl)c1C=NNC(=O)c1cncc(Br)c1,-,0,-,-,-,-,-,-
CCc1ccc(OCC(=O)NNC(=O)CSc2nnc(-c3ccc(C)cc3)n2C)cc1,0,0,0,0,0,0,-,-
COc1ccc(C(=O)NCCNc2nc3c(C)cccc3cc2C#N)cc1,0,0,0,0,0,0,-,-
CCOC(=O)C1=CCC(c2cccc(C)c2)N(S(=O)(=O)c2ccc(C)cc2)C1C(=O)OCC (stereo unspecified),-,0,-,-,-,-,-,-
C=CCNC(=O)c1ccc(Cn2c(=S)[nH]c3cc4c(cc3c2=O)OCO4)cc1,0,0,0,54,0,0,35,0
CC(C)[C@@H](NC(=O)OC(C)(C)C)c1cc(C(=O)c2c(-c3ccccc3)[nH]c3ccccc23)c(N)s1,-,-,-,41.3,-,-,29.6,0
COc1ccc(CC(C)=NNC(=O)c2c[nH]c3ccccc23)cc1OC,-,0,-,-,-,-,-,-
C=CCCC(Cc1ccc(F)cc1)C(=O)OCC(NC(=O)C(CC=C)CC(=O)N(CCO)Cc1ccccc1)c1ccccc1 (stereo unspecified),-,0,-,-,-,-,-,-
CC1COC(=O)C(NC(=O)OCC2c3ccccc3-c3ccccc32)CC=CCC(CC(=O)NC(CO)Cc2ccccc2)C(=O)N1 (stereo unspecified),-,0,-,-,-,-,-,-
Fc1ccc(NC(=S)Nc2nccs2)cc1,0,0,0,32,0,0,0,0
O=C(CSc1ccc([N+](=O)[O-])cn1)Nc1ccc2c(c1)OCCO2,0,0,0,41,0,0,0,0
CCS(=O)(=O)c1ncc(Cl)c(C(=O)Nc2ccc(C)cc2)n1,0,-,0,42,0,0,44,85
CN(C(=O)CSc1nc(-c2ccc(F)cc2)cs1)C1CCS(=O)(=O)C1 (stereo unspecified),0,0,0,0,0,0,-,-
COc1ccc(-c2nc3c(C)cc(Br)cn3c2CC(C)(C)C)cc1OC,0,-,-,42,-,-,52,0
O=C(c1nc2ccccn2c1CNCCn1ccc2ccccc21)N1CCOCC1,0,0,0,0,0,0,-,-
O=C(CSc1ncnc2ccccc12)Nc1cccc(S(=O)(=O)N2CCOCC2)c1,0,0,0,68,0,0,66,0
CCOC(=O)c1c(NC(=O)COc2ncnc3ccccc23)sc(C(C)=O)c1C,0,0,0,29,0,0,36,0
Cc1cc(N2CCN(C)CC2)nc2ccc(NC(=O)CCC(=O)NCCC3=CCCCC3)cc12,0,0,0,38,0,0,0,0
CCCCN1CC(=O)N2C3c4ccc(OC)cc4OCC3C(c3ccccc3)[C@]2(C)C1=O (stereo partly specified),-,0,-,-,-,-,-,-
CC(=O)Nc1ccc(S(=O)(=O)NCc2ccc3c(c2)cc(C)n3C)cc1,0,0,0,34.5,0,0,0,0
O=C(O)CSc1ncnc2sc3c(c12)CCCC3,0,0,0,30,0,0,53,0
COc1ccc(C=NNc2ccccn2)cc1O,-,0,-,-,-,-,-,-
Cc1nc(Nc2ncc(C(=O)Nc3c(C)cccc3Cl)s2)cc(N2CCN(CCO)CC2)n1,-,-,-,25,-,-,0,0
COc1ccc(C(=O)Nc2ccccc2C(=O)NC(Cc2ccc(O)cc2)C(=O)NNC(=O)c2ccc(C)cc2)cc1 (stereo unspecified),0,0,0,83,0,0,0,0
O=C(NN=Cc1ccccc1F)c1cccc2ccccc12,-,0,-,-,-,-,-,-
SMILES,Mtb FBA inh,Mtb hypoxia rep,GDH-TPI inh,PrPC surface inh,PrP UTR inh,Yp Topo-I inh,PrPC TRFRET cf,LD9 cytotox
CCC(=O)Oc1ccc2c(C)cc(=O)oc2c1C(=O)CC,0,-,0,0,0,0,-,-
Cc1ccc(S(=O)(=O)N(C)C)cc1NC(=O)c1cncc(Br)c1,0,0,0,27.4,0,0,0,0
C(=NNc1ccc(-n2ccnc2)nn1)c1ccccc1,-,0,-,-,-,-,-,-
COc1cc(C2c3cc4c(cc3C(OC)C3COC(=O)C23)OCO4)cc(OC)c1O (stereo unspecified),-,0,-,-,-,-,-,-
NS(=O)(=O)c1ccc(CCNC(=O)CCCCCn2c(=S)[nH]c3ccc(Br)cc3c2=O)cc1,0,0,0,25,0,0,37,0
COc1ccc(C(=O)ON=C(C)c2cnccn2)cc1,-,0,-,-,-,-,-,-
c1ccc(Nc2nc3ccccc3n3cnnc23)cc1,0,0,0,0,0,0,-,-
CC=C1COC(C(=O)NCc2ccncc2)(C(F)(F)F)C=C1C=C1CCCCC1 (stereo unspecified),-,0,-,-,-,-,-,-
COc1ccccc1N1CCN(C(c2cc3cc(C)ccc3[nH]c2=O)c2nnnn2C2CCCC2)CC1 (stereo unspecified),0,0,0,0,0,0,-,-
N#Cc1ccc(C=CC(=O)c2ccco2)cc1,-,0,-,-,-,-,-,-
O=C(C=Cc1ccco1)NC(=S)Nc1cc(C(F)(F)F)ccc1N1CCOCC1,-,0,-,-,-,-,-,-

# Compound activity from PubChem BioAssay.
